Laboratory results taken from ChEMBL document CHEMBL3988442, “University of Dundee, Small-Polar-MMV Screening Library” (2021).
Out of some 48,000 compounds screened, about 13,000 (27%) showed an effect of 50% or more. This is one part of the list.

Tested on: Wolbachia pipientis
Assay: Anti-Wolbachia Cell-Based Screen
Assay type: functional
Set-up: scale not given: in the data most compounds retested in dose-response had high values
Conditions: 5 µM

Compound	Percent Effect
C[C@@H]1CN(C(=O)c2ccc(=O)[nH]c2)CC[C@@]1(O)C1CCOCC1	-4.844%
c1cc(CN2CCN(Cc3cscn3)CC2)cs1	-0.1438%
CCSCCNc1cc(C)nc2c(C)c(C)nn12	76.05%
O=C1NC2(Cc3ccccc31)CN(CC1CCNC1)C2 (configuration not stated)	109.8%
CCN1C[C@H]2CCN(C(=O)Nc3ccccc3C)CC[C@H]2S1(=O)=O	5.146%
Cc1ccsc1CN(Cc1ccccn1)CC(C)C	-7.102%
CN(C)C(=O)C(C)(C)c1ccc2c(c1)OCCO2	-10.01%
Cc1csc(CN2CCC[C@]3(C[C@@H](OCC4CC4)CO3)C2)n1.O=C(O)C(F)(F)F	105.3%
CC(=O)N1CCOC2(CCCN(Cc3ccc(N(C)C)cc3)C2)C1 (configuration not stated)	-2.682%
CN(C)CCOc1cc(NC(=O)COCC(F)(F)F)ccn1	0.1628%
c1ccc2c(c1)CC(n1ccnc1-c1cc3n(n1)CCCNC3)CO2 (configuration not stated)	3.87%
COCCS(=O)(=O)NCc1ccc(N(C)C)c(C)c1	78.12%
CN(C)c1nc(-c2ccncc2)nc2c1CCN(C(=O)[C@H](N)CO)C2	12.11%
CCCc1noc(CCC(=O)N2CCN(C)CC2c2ccccc2)n1 (configuration not stated)	7.741%
O=C(CO)N1CCCC(c2cc(C(F)(F)F)[nH]n2)C1 (configuration not stated)	144.8%
Cc1cnc(N2CCC3(CC2)C(c2ccccc2)CC(=O)N3C)nc1 (configuration not stated)	8.622%
CC(C)(C)C(=O)NCC(=O)NC1CC(c2cccc(Cl)c2)C1 (configuration not stated)	-7.236%
CC(C#N)CSc1ccccc1NCC(=O)NC(=O)NC(C)(C)C (configuration not stated)	-19.45%
O=C(Cc1ccccn1)N1CCc2ncnc(N3CCCC3)c2CC1.O=C(O)C(F)(F)F	-1.895%
c1cnc2c(CN3CCCCC3c3ccncn3)cnn2c1 (configuration not stated)	72.9%
CC(=O)N1CCCc2cc(Nc3nccn(C)c3=O)ccc21	8.205%
COCc1ccc(CNC(=O)C2=NN(c3ccccc3)C(=O)CN2)cc1	-5.383%
O=C(O)C(F)(F)F.O=C1CC2(CCN(CC3CC3)C2)CN1c1cccc(F)c1 (configuration not stated)	-1.195%

Compound	Percent Effect
C[C@@H]1CN(C2CCN(Cc3nn(C)c4cccc(Cl)c34)CC2)C[C@H](C)O1	24.58%
COc1ccc(CN2CCC(O)CC2)c(OC)c1	-14.46%
CCC(=O)Nc1ccc(F)c(S(=O)(=O)NC(C)(C)C)c1	-7.233%
COCC1CN(Cc2ccsc2)Cc2cnn(C)c21 (configuration not stated)	97.33%
CC(C)N(Cc1ccc(C#N)cc1)C(=O)NCCNc1ncccn1	-6.799%
Cc1noc(C)c1CN1CC[C@H]2OCC[C@@H](C(=O)N3CCCO3)[C@@H]2C1	-14.86%
Cc1ccc(S(C)(=O)=O)cc1C(=O)NS(=O)(=O)c1cccs1	20%
O=C1C[C@H]2CC[C@@H](CN1)N2C(=O)CCc1ccsc1	104.7%
Cc1ccc(N2CCCC(NCc3ccc(C)s3)C2)nn1 (configuration not stated)	102.5%
CC(C)Cc1cc(C(=O)NC(C)(C)CN2CCCCCC2)on1	2.202%
O=c1c(CN2CCCCCC2)coc(O)c1CN1CCOCC1	99.75%
CC(c1ccc(C(F)(F)F)cc1)N1CCN(CCS(C)(=O)=O)CC1 (configuration not stated)	-14.82%
Clc1ccc(OCCN2CCN(CCn3cncn3)CC2)cc1	-7.454%
O=C1CCCN1CCc1noc(-c2ccsc2)n1	1.002%
O=C1NCCN(Cc2ccoc2)C1CC(=O)N1CCc2sccc2C1 (configuration not stated)	-12.03%
COc1cccc2c1OCCCN(c1nc(C)nc3c1CCNCC3)C2	-7.329%
Cc1ocnc1C(=O)N1CCCN(Cc2cscn2)CC1	126.9%
O=C(OCCF)c1cccc(C(=O)N2CCCC2)n1	7.504%
OCCN1CCC(c2csc(Nc3cnccn3)n2)CC1	83.21%
CC(C)c1nccn1CCCNC(=O)c1ccc(-c2cccnc2)nc1	8.791%
CCNC(=O)c1cnc(Sc2nccn2C)c(Cl)c1	-8.333%
O=C(NCCNc1ncccn1)N1CCN(Cc2cccnc2)CC1	-0.1396%
Cc1ccc(CN2CCC3(C2)C(=O)N(CC(N)=O)c2ccccc23)s1 (configuration not stated)	-16.39%

Compound	Percent Effect
CC(C)c1nc(C2CCCN2C(=O)c2cnc[nH]2)no1 (configuration not stated)	-3.664%
C[C@@H]1CN2C[C@H](O)CC2CN1Cc1ccc2nccnc2c1 (some centres not stated)	113.8%
CN(Cc1cccc(F)c1)C(=O)CS(=O)(=O)Cc1ccc(Cl)c(Cl)c1	7.071%
NS(=O)(=O)c1ccc(C(=O)N2CCCC2c2ccccc2)o1 (configuration not stated)	114.9%
OC(CN1CCCc2ccc(F)cc21)Cn1cccn1 (configuration not stated)	-5.11%
COc1ccc(CN2C[C@@H]3CN(CCO)C[C@@H]3C2=O)cc1	-4.847%
CC(CNC(=O)NCc1ccsc1)CC1(C)OCCO1 (configuration not stated)	-12.21%
CCc1nc2n(n1)CC(NCc1cc(OC)c3c(c1)OCO3)CC2 (configuration not stated)	105%
O=C(Cc1cc(F)cc(Cl)c1)N[C@@H]1CCNC[C@H]1O	-5.906%
CCn1cc(NC(=O)NCc2ccc3c(c2)OCO3)cn1	135.2%
Cc1csc2ncc(-c3ccnc(N4CCCC[C@@H]4CO)n3)c(=O)n12	6.094%
COc1ccccc1OC1CN(Cc2ccc(C(=O)O)cc2)C1	-24.62%
CC1COCCN1Cc1nc(-c2cccs2)no1 (configuration not stated)	6.189%
CN1C[C@@H](C(=O)N(C)C)[C@@]2(CCc3ccccc3C(=O)N2)C1.Cl	136.2%
COc1cccc2c1N(Cc1nc3c(cnn3C)c(=O)[nH]1)CCC2	-0.8657%
CC(NC(=O)NCc1ccoc1)c1ccc2c(c1)CCC(=O)N2 (configuration not stated)	-4.231%
CN(C)C1CCN(C(=O)c2ccnn2-c2ccc3ccccn23)CC1.O=C(O)C(F)(F)F	64.37%
CCc1ncc2c(n1)CN(CC(O)COc1ccc(C#N)cc1)CC2 (configuration not stated)	-19.89%
COc1ccc(CN2C[C@@H]3CN(S(=O)(=O)C4CC4)C[C@@H]3C2=O)cc1	-20.01%
CC(=O)N1CCn2c(-c3ccccc3)cnc2C12CCNCC2.O=C(O)C(F)(F)F.O=C(O)C(F)(F)F	-11.86%
COc1ccccc1C1(O)CCCN(C(=O)c2ccnn2C(C)C)C1 (configuration not stated)	100.6%
